Source: PMC7862700, “An all-to-all approach to the identification of sequence-specific readers for epigenetic DNA modifications on cytosine”

Tests used:
Experiment in all cases: DAPPL (digital affinity profiling via proximity ligation, sequencing); 10 mM Tris-HCl pH 7.5, 50 mM NaCl, 1 mM DTT, 4% glycerol, room temperature, 30 min; GST-TFs on glutathione beads, 16-mer random dsDNA library, 0.1% formaldehyde crosslink after washing; high values mean tight binding
Conditions in all cases: protein: recombinant; tags: N-terminal GST; dsDNA, one strand shown
FLI1 = target: T1, FLI1 (Homo sapiens, UniProt Q01543 1-452)
T1 sequence: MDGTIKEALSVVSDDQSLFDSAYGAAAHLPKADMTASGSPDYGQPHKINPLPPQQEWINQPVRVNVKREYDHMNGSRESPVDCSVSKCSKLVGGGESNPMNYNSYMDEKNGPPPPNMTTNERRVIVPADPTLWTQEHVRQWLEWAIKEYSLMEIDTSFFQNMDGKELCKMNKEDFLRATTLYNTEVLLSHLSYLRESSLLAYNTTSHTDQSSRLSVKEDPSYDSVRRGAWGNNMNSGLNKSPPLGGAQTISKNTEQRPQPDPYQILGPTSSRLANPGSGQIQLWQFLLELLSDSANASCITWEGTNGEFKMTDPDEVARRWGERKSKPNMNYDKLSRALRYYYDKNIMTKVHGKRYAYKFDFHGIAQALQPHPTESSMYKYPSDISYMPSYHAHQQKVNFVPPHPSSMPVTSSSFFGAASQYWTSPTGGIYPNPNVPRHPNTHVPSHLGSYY
Outline: (§1)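 Human transcription factors carrying a GST fusion were produced in yeast, bound to glutathione beads, tagged with DNA barcodes and pooled together with a tag-only sample. Each pool was held with 200 nmole of a random double-stranded 16-mer DNA library in Tris/NaCl/DTT/glycerol buffer for 30 min at room temperature, then washed, crosslinked in 0.1% formaldehyde, proximity-ligated with BsaI/T4 ligase (1 h, 37 °C), PCR-amplified and sequenced on an Illumina NextSeq500. Binding signal is the read frequency of each hexamer for a given factor divided by its frequency in the tag-only sample.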

ERG = target: T2, ERG (Homo sapiens, UniProt P11308 1-479)
T2 sequence: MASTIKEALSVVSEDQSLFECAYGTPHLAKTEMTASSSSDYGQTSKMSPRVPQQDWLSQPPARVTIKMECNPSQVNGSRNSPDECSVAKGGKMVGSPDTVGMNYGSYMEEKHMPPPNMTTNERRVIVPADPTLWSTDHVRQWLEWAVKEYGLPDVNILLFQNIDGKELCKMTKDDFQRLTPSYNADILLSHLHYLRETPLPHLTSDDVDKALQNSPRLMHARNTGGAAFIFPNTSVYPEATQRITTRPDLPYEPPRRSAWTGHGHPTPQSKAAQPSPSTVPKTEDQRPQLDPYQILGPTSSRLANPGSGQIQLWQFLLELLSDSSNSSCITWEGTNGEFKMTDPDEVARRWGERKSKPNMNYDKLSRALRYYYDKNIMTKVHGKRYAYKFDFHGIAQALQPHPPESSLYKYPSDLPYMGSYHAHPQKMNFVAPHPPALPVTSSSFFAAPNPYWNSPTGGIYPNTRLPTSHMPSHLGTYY
Outline: as §1

ELF1 = ELF1 (Homo sapiens, UniProt P32519 1-619)
Sequence of ELF1 (P32519 whole entry): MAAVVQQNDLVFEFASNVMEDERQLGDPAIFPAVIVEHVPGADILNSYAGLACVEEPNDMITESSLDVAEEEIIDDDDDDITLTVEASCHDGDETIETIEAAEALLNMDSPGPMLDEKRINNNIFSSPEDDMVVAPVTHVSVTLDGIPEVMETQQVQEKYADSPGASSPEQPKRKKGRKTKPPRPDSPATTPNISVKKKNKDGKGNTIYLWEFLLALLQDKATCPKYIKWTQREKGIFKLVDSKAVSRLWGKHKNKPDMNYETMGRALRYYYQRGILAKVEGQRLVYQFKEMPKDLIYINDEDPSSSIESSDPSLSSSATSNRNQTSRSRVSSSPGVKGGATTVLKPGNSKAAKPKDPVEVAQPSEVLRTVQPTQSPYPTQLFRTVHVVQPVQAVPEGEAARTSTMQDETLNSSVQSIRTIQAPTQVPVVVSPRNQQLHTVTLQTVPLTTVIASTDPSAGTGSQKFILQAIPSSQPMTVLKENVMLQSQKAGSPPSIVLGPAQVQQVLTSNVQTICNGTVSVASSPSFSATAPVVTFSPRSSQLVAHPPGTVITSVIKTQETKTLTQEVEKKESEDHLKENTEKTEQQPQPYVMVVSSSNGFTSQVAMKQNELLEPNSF
Outline: as §1

EHF = target: T3, EHF (Homo sapiens, UniProt Q9NZC4 1-300)
T3 sequence: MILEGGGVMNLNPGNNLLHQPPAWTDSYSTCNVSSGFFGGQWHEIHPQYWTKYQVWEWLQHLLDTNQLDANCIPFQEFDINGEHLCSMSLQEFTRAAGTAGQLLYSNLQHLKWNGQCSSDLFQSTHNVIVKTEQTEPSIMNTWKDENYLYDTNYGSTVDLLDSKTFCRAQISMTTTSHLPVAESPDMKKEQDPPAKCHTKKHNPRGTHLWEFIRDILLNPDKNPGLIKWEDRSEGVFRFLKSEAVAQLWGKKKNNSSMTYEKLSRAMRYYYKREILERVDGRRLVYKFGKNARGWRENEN
Outline: as §1

SPIB = SPIB (Homo sapiens, UniProt Q01892 1-262)
Sequence of SPIB (Q01892 whole entry): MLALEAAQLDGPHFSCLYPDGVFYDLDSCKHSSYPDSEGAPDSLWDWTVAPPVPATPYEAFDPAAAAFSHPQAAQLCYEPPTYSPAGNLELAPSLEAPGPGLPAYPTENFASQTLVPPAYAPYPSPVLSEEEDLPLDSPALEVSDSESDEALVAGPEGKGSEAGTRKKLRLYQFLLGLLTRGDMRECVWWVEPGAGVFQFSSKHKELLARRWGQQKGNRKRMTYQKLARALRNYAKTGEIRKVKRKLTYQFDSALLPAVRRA
Outline: as §1

ETV5 = ETV5 (Homo sapiens, UniProt P41161 1-510)
Sequence of ETV5 (P41161 whole entry): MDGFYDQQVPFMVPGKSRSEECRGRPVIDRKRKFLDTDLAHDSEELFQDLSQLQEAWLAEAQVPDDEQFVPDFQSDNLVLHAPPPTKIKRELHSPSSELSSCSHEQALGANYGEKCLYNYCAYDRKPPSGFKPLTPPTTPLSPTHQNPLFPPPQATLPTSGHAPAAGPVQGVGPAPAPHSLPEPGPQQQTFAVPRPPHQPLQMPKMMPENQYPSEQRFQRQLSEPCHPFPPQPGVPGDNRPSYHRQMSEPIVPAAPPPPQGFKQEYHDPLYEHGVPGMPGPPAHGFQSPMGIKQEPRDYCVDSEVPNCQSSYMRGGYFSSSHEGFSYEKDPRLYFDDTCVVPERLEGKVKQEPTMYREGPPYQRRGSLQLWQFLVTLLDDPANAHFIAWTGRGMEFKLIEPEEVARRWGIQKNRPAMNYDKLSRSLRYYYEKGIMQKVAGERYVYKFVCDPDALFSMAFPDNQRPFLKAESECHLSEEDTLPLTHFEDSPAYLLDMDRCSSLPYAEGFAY
Outline: as §1

SPIC = target: T4, SPIC (Homo sapiens, UniProt Q8N5J4 1-248)
T4 sequence: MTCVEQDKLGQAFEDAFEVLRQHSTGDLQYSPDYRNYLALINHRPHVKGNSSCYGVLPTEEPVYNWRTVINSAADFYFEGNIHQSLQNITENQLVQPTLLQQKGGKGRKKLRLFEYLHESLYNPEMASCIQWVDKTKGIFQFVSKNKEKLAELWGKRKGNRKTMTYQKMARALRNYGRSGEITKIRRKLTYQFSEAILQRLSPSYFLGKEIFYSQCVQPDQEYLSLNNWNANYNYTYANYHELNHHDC
Outline: as §1

ELF4 = ELF4 (Homo sapiens, UniProt Q99607 1-663)
Sequence of ELF4 (Q99607 whole entry): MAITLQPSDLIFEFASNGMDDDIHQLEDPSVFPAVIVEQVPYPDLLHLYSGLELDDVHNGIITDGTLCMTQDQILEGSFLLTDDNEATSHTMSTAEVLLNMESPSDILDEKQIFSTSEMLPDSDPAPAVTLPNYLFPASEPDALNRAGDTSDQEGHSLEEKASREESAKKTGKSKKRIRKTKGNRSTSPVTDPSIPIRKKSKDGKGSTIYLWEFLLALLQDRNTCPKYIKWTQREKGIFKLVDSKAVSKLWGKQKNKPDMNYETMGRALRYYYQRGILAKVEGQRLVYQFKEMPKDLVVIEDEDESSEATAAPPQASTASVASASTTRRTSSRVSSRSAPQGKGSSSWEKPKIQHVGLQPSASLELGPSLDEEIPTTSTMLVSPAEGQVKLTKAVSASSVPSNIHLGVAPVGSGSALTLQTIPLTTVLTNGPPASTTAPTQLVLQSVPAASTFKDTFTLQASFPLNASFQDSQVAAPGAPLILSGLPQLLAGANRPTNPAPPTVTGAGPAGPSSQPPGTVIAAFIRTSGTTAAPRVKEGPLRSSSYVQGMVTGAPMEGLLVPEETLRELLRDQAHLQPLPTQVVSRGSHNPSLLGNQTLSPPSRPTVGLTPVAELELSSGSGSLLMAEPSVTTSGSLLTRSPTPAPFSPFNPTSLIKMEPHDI
Outline: as §1

ETV1 = ETV1 (Homo sapiens, UniProt P50549 1-477)
Sequence of ETV1 (P50549 whole entry): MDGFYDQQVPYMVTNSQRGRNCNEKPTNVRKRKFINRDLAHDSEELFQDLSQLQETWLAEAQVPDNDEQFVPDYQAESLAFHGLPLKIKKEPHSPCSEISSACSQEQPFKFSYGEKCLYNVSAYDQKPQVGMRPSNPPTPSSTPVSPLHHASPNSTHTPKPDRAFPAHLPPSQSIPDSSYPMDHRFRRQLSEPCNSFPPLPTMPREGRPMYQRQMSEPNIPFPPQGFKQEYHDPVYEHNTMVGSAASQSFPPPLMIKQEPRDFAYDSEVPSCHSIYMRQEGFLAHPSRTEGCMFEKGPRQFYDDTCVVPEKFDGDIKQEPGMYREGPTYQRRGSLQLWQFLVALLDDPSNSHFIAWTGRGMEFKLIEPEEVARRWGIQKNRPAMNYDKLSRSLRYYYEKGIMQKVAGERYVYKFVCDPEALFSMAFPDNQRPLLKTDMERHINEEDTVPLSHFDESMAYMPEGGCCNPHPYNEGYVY
Outline: as §1

ERF = target: T5, ERF (Homo sapiens, UniProt P50548 1-548)
T5 sequence: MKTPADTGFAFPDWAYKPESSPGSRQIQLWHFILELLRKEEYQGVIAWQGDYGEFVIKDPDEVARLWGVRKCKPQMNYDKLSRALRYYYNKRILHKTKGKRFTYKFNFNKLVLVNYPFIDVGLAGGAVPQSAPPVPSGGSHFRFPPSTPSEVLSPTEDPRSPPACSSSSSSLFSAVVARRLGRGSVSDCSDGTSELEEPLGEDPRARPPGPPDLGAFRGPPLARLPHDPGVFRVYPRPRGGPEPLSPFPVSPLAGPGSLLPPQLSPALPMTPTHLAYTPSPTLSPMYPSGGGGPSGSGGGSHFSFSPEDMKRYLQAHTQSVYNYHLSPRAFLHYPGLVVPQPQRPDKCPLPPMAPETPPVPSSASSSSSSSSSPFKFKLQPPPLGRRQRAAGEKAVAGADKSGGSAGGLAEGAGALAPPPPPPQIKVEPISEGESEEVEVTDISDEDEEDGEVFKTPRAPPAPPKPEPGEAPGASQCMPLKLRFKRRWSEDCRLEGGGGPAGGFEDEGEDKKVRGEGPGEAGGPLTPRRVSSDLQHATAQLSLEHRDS
Outline: as §1

ETV3L = target: T6, ETV3L (Homo sapiens, UniProt Q6ZN32 1-361)
T6 sequence: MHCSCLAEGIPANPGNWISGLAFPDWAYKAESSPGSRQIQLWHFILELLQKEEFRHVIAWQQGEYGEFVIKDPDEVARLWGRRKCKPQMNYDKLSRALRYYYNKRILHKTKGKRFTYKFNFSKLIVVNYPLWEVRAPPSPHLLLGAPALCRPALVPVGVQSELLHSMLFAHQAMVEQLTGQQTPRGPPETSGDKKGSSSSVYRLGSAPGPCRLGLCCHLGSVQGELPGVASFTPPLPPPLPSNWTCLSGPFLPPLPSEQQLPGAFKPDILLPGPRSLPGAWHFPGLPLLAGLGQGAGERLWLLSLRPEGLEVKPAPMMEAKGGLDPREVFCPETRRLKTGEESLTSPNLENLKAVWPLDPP
Outline: as §1

SPDEF = target: T7, SPDEF (Homo sapiens, UniProt O95238 1-335)
T7 sequence: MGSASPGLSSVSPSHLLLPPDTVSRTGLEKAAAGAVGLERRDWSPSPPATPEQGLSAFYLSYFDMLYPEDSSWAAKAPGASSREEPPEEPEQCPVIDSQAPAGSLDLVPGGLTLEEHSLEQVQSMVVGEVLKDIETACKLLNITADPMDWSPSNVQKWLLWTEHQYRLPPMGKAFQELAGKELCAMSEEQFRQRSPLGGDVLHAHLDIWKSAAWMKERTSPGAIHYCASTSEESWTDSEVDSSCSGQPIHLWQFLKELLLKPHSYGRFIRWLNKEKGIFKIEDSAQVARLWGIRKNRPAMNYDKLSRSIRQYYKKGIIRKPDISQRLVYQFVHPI
Outline: as §1

ETV3 = target: T8, ETV3 (Homo sapiens, UniProt P41162-2 1-143)
T8 sequence: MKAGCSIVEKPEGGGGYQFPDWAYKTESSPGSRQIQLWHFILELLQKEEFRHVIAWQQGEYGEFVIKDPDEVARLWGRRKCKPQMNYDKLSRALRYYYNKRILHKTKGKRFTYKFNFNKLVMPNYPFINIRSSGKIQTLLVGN
Outline: as §1

ETV6 = ETV6 (Homo sapiens, UniProt P41212 1-452)
Sequence of ETV6 (P41212 whole entry): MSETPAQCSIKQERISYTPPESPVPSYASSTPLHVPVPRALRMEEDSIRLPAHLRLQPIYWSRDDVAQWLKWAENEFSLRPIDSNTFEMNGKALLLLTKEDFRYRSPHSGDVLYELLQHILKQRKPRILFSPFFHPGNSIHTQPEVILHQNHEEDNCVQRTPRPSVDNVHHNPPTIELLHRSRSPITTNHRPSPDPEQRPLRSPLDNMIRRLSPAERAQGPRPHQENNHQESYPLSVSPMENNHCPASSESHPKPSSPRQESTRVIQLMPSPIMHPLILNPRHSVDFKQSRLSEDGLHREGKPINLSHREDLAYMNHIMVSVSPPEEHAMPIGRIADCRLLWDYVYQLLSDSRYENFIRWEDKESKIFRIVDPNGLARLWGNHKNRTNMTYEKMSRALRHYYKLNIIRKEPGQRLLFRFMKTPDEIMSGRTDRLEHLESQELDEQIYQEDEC
Outline: as §1

GABPA = target: T9, GABPA (Homo sapiens, UniProt Q06546 1-454)
T9 sequence: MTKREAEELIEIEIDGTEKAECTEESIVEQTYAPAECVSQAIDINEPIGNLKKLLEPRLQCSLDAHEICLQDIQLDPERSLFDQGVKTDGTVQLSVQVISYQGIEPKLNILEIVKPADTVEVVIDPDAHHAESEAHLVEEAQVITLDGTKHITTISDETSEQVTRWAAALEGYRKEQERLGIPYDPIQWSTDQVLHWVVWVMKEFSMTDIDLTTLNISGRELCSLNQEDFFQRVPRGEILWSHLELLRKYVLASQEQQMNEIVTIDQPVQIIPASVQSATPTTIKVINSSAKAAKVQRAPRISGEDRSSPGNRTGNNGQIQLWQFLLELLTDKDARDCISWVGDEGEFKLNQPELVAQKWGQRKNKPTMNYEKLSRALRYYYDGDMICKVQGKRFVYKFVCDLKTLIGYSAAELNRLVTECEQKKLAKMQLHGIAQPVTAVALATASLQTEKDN
Outline: as §1

SPI1 = SPI1 (Homo sapiens, UniProt P17947 1-270)
Outline: as §1

FEV = target: T10, FEV (Homo sapiens, UniProt Q99581 1-238)
T10 sequence: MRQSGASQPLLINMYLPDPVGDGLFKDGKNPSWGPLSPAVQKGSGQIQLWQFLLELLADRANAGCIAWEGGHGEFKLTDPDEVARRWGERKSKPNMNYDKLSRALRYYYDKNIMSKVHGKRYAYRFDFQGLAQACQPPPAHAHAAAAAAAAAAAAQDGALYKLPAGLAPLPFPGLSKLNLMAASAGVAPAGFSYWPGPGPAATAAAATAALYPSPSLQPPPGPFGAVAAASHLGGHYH
Outline: as §1

Row | Sequence | binding signal (FLI1) | binding signal (ERG) | binding signal (ELF1) | binding signal (EHF) | binding signal (SPIB) | binding signal (ETV5) | binding signal (SPIC) | binding signal (ELF4) | binding signal (ETV1) | binding signal (ERF) | binding signal (ETV3L) | binding signal (SPDEF) | binding signal (ETV3) | binding signal (ETV6) | binding signal (GABPA) | binding signal (SPI1) | binding signal (FEV)
1 | CACGGA | 1.03 fold enrichment (6-mer frequency, TF over GST control) | 1.04 fold enrichment (6-mer frequency, TF over GST control) | 1.04 fold enrichment (6-mer frequency, TF over GST control) | 1.1 fold enrichment (6-mer frequency, TF over GST control) | 1.05 fold enrichment (6-mer frequency, TF over GST control) | 1.05 fold enrichment (6-mer frequency, TF over GST control) | 1.06 fold enrichment (6-mer frequency, TF over GST control) | 1.03 fold enrichment (6-mer frequency, TF over GST control) | 1.06 fold enrichment (6-mer frequency, TF over GST control) | 1.01 fold enrichment (6-mer frequency, TF over GST control) | 1.04 fold enrichment (6-mer frequency, TF over GST control) | 1.25 fold enrichment (6-mer frequency, TF over GST control) | 1.22 fold enrichment (6-mer frequency, TF over GST control) | 1.09 fold enrichment (6-mer frequency, TF over GST control) |  |  | 
2 | TGTGGC | 1.05 fold enrichment (6-mer frequency, TF over GST control) | 1.07 fold enrichment (6-mer frequency, TF over GST control) |  | 1.02 fold enrichment (6-mer frequency, TF over GST control) | 1.09 fold enrichment (6-mer frequency, TF over GST control) | 1.01 fold enrichment (6-mer frequency, TF over GST control) | 1.14 fold enrichment (6-mer frequency, TF over GST control) | 1.02 fold enrichment (6-mer frequency, TF over GST control) | 1.05 fold enrichment (6-mer frequency, TF over GST control) |  | 1.06 fold enrichment (6-mer frequency, TF over GST control) |  |  | 1.19 fold enrichment (6-mer frequency, TF over GST control) | 1.03 fold enrichment (6-mer frequency, TF over GST control) | 1.14 fold enrichment (6-mer frequency, TF over GST control) | 1.13 fold enrichment (6-mer frequency, TF over GST control)
